In the supplement of paper PMC9334596:
Several values for one entry are separate records, joined by “and”; a condition that tells them apart may be missing. Equal values may be shown once. The full ranking holds about 5,300 compounds; the median of “PER2::LUC luminescence relative to vehicle control” is about 0.96, and the highest 2% start at about 1.3. What follows is part of a selection rich in the highest values, with near analogues and random picks from the rest.

Tested on: mPer2Luc MEF
Experiment: PER2::LUC luminescence relative to vehicle control (fold of vehicle); higher = higher PER2::LUC reporter signal
Settings: 10 µM
Summary of the method: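 In 384-well plates, ~3000 mPer2Luc reporter mouse embryonic fibroblasts per well were cultured in DMEM with 10% FBS at 37 °C and 5% CO2 for 48 h before compounds from commercial libraries were added at 10 μM. ONE-Glo luciferase readings were taken 24 h and 30 h after treatment. Each value is PER2::LUC luminescence given as fold of vehicle control.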

| SMILES | PER2::LUC luminescence (time after treatment 24 h) | PER2::LUC luminescence (time after treatment 30 h) |
| --- | --- | --- |
| CC1(O)CCC(C(C)(C)O)CC1 (stereo unspecified) | 0.901 and 0.99 | 0.986 and 0.688 |
| COc1ccc([C@@H]2CC(=O)c3c(O)cc(OC4O[C@H](CO[C@H]5O[C@@H](C)[C@@H](O)[C@@H](O)[C@H]5O)[C@H](O)[C@H](O)[C@H]4O)cc3O2)cc1O (stereo partly specified) | 1.02 | 1.03 |
| O=c1cc(-c2ccc(O)cc2)oc2ccc(O)cc12 | 1.72 | 1.87 |
| CO/S(=N\S(=O)(=O)c1ccc(Cl)cc1)c1ccc([N+](=O)[O-])cc1 (stereo unspecified) | 0.994 | 1.22 |
| Cc1nc(C#Cc2cccnc2)cs1 | 1.15 | 1.26 |
| OCCOCCN1CCN(C(c2ccccc2)c2ccccc2)CC1 | 0.939 | 0.9 |
| CCCOc1ccc(C(=O)OCCN(CC)CC)cc1N | 1.03 | 0.962 |
| CCN1CCC[C@H]1CNC(=O)c1c(OC)ccc(Br)c1OC | 1.03 | 0.993 |
| Cc1o[nH]c(=O)c1CCC(N)C(=O)O (stereo unspecified) | 0.959 | 0.829 |
| O=C(/C=C/c1ccc(O)c(O)c1)c1ccc(O)cc1O | 1.04 | 1.13 |
| Cc1cc(C)c(/C=C2\C(=O)Nc3ccc(Cl)cc32)[nH]1 | 1.06 | 1.02 |
| CCCN(CCc1cccs1)C1CCc2c(O)cccc2C1 (racemic) | 0.965 | 0.906 |
| Cc1cc(=O)oc2cc(O)ccc12 | 1.01 and 1.08 and 0.784 | 0.94 and 0.807 and 0.997 |
| CSc1ccc(OCc2ncc([N+](=O)[O-])n2C)cc1 | 1.41 | 1.31 |
| O=C(O)c1ccc2c(c1)nc(Nc1cccc(Cl)c1)c1ccncc12 | 0.795 | 1.39 |
| O=C1Cc2c([nH]c3ccc(Br)cc23)-c2ccccc2N1 | 1.15 | 1.88 |
| Clc1ccc(Nc2nc3ccccc3c3nc(C4CCCCC4)[nH]c23)cc1Cl | 0.84 | 0.867 |
| CC[C@H](C)[C@H]1O[C@]2(C=C[C@@H]1C)C[C@@H]1C[C@@H](C/C=C(\C)[C@@H](O[C@H]3C[C@H](OC)[C@@H](O[C@H]4C[C@H](OC)[C@@H](O)[C@H](C)O4)[C@H](C)O3)[C@@H](C)/C=C/C=C3\CO[C@@H]4[C@H](OC)C(C)=C[C@@H](C(=O)O1)[C@]34O)O2 | 0.767 | 0.843 |
| O=C(Nc1ccc(Cl)cc1)c1cc(Br)ccc1O | 0.822 | 0.728 |
| O=C(NCc1cccc(O)c1)c1cc2cc(F)ccc2[nH]1 | 0.948 | 0.986 |
| COc1ccc(/C=C/C(=O)c2cc(O)ccc2O)cc1 | 0.754 | 0.827 |
| C=CC(C1=CC(=O)C(OC)=CC1=O)c1ccc(O)cc1 (stereo unspecified) | 0.816 | 0.863 |
| Cc1oncc1C(=O)Nc1ccc(C(F)(F)F)cc1 | 1.35 | 1.82 |
| Cn1ccc2cc(NC(=O)Nc3cccnc3)ccc21 | 1.15 | 0.855 |
| CN(C)c1ccc2c(c1)OC(N)=C(C#N)C2c1cccc(C(F)(F)F)c1 (stereo unspecified) | 1.04 | 1 |
| COc1nccnc1NS(=O)(=O)c1ccc(N)cc1 | 1 | 1.97 |
| Ic1cccc(/C=N/Nc2nc(N3CCOCC3)nc(N(c3ccccc3)c3ccccc3)n2)c1 | 1.3 | 1.15 |
| NC1CCN(O)C1=O (single isomer, unassigned; (-)) | 1.08 | 1.01 |
